In PubChem BioAssay AID1508600 (Functional Genomics Laboratory (NCATS/FGL), 2020):
The whole screen tested about 53,000 sequences, of which about 3,700 (7%) were called active. Many of the other results were omitted from the sample, so actives are more common in it than they were. Values without a mark were called inactive.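 Rule for the calls: active = gene knockdowns whose robust z-score for IL-1 alpha signal is at least 2 or at most -2, so actives lie on both sides; inactive = the rest.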

Test: Components of the Cytosolic LPS Sensing Pathway: Gene Identification via Genome-wide siRNA Screen;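 note: robust z of the log signal after scaling to non-targeting control siRNA wells of the plate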
Settings: RAW264.7 macrophages, IL-1a HTRF, actives lie on both sides, screened at 100 nM (by protocol), cells primed 5 h with Pam3CSK4 first
Summary of the method: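 Supernatant IL-1a by HTRF from RAW264.7 cells primed with Pam3CSK4 (5 hours) and transfected with LipidA (24 hour) after 48h siRNA knockdown at 100 nM; cell viability checked with CellTiter-Glo.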

Row | Sequence | z-score
1 | GGUGAGUAUAUUCAAGUUATT against Ndor1 | 4.36 (active)
2 | GCCAACAGUAACGGUAUUGTT against Patz1 | -2.04 (active)
3 | GGAAUUUCACUAACCUUAGTT against Tert | 1.55
4 | GGAACAGUUCCUUGUGGUUTT against Uqcrh | 0.935
5 | GGGAACAGGAGAAAACGGATT against Bnipl | 1.2
6 | GGUGUCCAACAAGCUCAAGTT against F8a | -0.337
7 | GGAAAGAAAGACUAGUAAATT against Cpne1 | 0.815
8 | GGUUUAACUAGAAUUUGGUTT against Cyp2ab1 | 1.75
9 | GGUUUCCUGAAGUUUUCAATT against Gnaz | 3.08 (active)
10 | GGAGCACAAUAGUAAACUATT against Polr1a | 2.78 (active)
11 | GGAGAAGUCAUGAAACAAATT against Prkn | 0.349
12 | GGGAAGUUAUAAUGGAAGUTT against Rps15a | 2.46 (active)
13 | CCCUAAUAGGUCAAUAAAGTT against Vmn1r71 | -0.0066
14 | GGCAAUAAUAAAUAGCACCTT against Homer1 | 0.8
15 | GCGUAUAGUUUCGAGAAAUTT against Mettl8 | 0.46
16 | GCCCAGGUCUAAUGUCUAATT against Tac4 | 0.234
17 | GGCCGUUAUGUUUUACAAGTT against Dnajc19 | 0.00748
18 | GGGUUGAUUGACGAAGCCATT against Fga | -1.75
19 | GGAGCUACACACAUAGGAATT against Clec2h | 0.891
20 | GCUUCAUGGAUGCAAUUGATT against Adhfe1 | -0.659
21 | GGAGUUAGAAUUGAACCUUTT against Mr1 | -1.49
22 | GCCUGCCUACGAGAUCAACTT against Mgp | -0.0804
23 | GCCUCAUUAUGAGUUGGCATT against Olfr1419 | -2.51 (active)

Row | Sequence | z-score
24 | GGUGUAUCUGUUCUGUUAATT against Impg1 | -0.559
25 | GGGCUCUAGCUAAAAACGATT against Med10 | 1.23
26 | GGAACAAGGUAAAAUACAUTT against Nthl1 | 3.88 (active)
27 | GGCCUUCUCUGACUUUCUGTT against Zfp324 | -0.633
28 | GGGUGACAGGUUGAUCUCATT against Tcn2 | -2.11 (active)
29 | CCAUAUGGCUUAUCUUAUUTT against Adam5 | 0.138
30 | GCUGUUCUAUCAGACCUUUTT against Cyp2b10 | -0.236
31 | CGGAUACCUAGAGUGCAUCTT against Zfp42 | 0.725
32 | CCCUUAUUGCUAGACCUAGTT against Map3k11 | -1.13
33 | GGUCAUCCGAUGCUUUGUATT against 4930515G01Rik | -0.513
34 | GGAUUUCUCUGCCUGUACUTT against Gdpgp1 | 0.37
35 | GGAAGAUGAACAUCAAACATT against Dglucy | 0.855
36 | GGCAGAAUUUGAGCACUUUTT against B4galnt2 | -2 (active)
37 | GGAUUAUCAAUGAAUAGCATT against Gabrb2 | 0.913
38 | GCUACUUAAGGGUUUGGAUTT against Pcdhb3 | 4.67 (active)
39 | CCAGCAGCCUUCUAACUAUTT against Hnrnpa2b1 | 2.14 (active)
40 | GCUAUGACAGUUAUGCUACTT against Cirbp | 0.874
41 | GAAAUAGAGAUGCCUCUCUTT against Olfr1161 | 2.52 (active)
42 | GGCUAAAAUAAGCAAUCUGTT against Optc | -1.35
43 | CCUGAUAUUCAUGACCAAATT against Wasf2 | -0.0177
44 | CCCACUGAUGCUAUUUCUATT against Rad1 | -2.57 (active)
45 | GCCUGUCCACAUCACUGUATT against Tmem171 | -0.16
46 | GGACACUUCCAUGUGCUACTT against Cep19 | 2.14 (active)

Row | Sequence | z-score
47 | GGUUUUAAAGCACUUUGUATT against Jazf1 | 0.288
48 | GGUUCAGACAAGCAUCUAGTT against Sbp | -1.04
49 | GGAUGUCUCAAAGUAAGAATT against Cd55b | -0.124
50 | GGGCUUAUUCUCAGUUCUGTT against Slc17a1 | -0.395
51 | GGCAGAAACAGUCCUUGUUTT against Gfra4 | -1.54
52 | GGCGAAUGAAGGUUUCUGGTT against Pex11b | -0.581
53 | CGAAACCAACAGUUAGAAGTT against Cby1 | 0.71
54 | CCAUCAAGCGAUUUGUGGUTT against Rnf103 | -0.156
55 | CGAGACAGUUUCCAUAGCGTT against Spen | -0.271
56 | GGAAAACCUACCGAAGUUATT against Irf3 | 2.79 (active)
57 | GCCUUGAUAAUUUUGUAAGTT against Gimap9 | 0.533
58 | GGCCUGGUGCUACUUCUCATT against Fam160a2 | -0.0704
59 | GGCACUGGAAAUAAAACCCTT against S100a14 | -0.766
60 | GCUGAUAACCUGAUCAACGTT against Nars | 0.0406
61 | GGGUCACGUGCUGUCUCAUTT against Slc22a20 | -1.55
62 | GGAUCAGACAUGCAAGAGGTT against Xlr5c | -1.81
63 | CCAUCACGGAUAAUCAUCGTT against 4931417E11Rik | -1.65
64 | CGUUUUACCACCGUGUGCUTT against Gfra1 | -0.284
65 | GGUGGACAACCAGUUCUACTT against Mapk10 | 1.27
66 | CGAGAGUAGCUUGUUGCUGTT against Rhobtb3 | 0.359
67 | GCUUUACUCCCUAAAUUCATT against Dmrt3 | 0.755
68 | GGCCAUCUUGAAUUUUUUATT against 2410002F23Rik | 0.0652
69 | GGAUGGACUCUGUUCCUGUTT against Susd2 | 0.956
